{"source": "PubChem BioAssay (Tox21)", "note": "Results filed as inconclusive are left out. Activity calls are given as the source filed them. Calls come from the whole dose curve."}
{"assay": "qHTS assay for small molecule disruptors of the mitochondrial membrane potential - cell viability (AID 720634);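 note: human HepG2 liver cancer cells; nearly all actives have a fitted effect of over 20% in size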", "conditions": "HepG2 viability, ATP luminescence (CellTiter-Glo), 1 h; series mostly up to 83.2 µM", "excerpt": "U.S. Tox21 Program National Center for Advancing Translational Sciences [NCATS] NIH Chemical Genomics Center [NCGC] U.S. Environmental Protection Agency [EPA] National Institutes of Environmental Health Sciences [NIEHS] National Toxicology Program [NTP] U.S. Food and Drug Administration [FDA] Tox21 Assay Overview: Mitochondrial membrane potential (MMP), one of the parameters for mitochondrial function, is generated by mitochondrial electron transport chain that creates an electrochemical gradient by a series of redox reactions. This gradient drives the synthesis of ATP, a crucial molecule for various cellular processes. Measuring MMP in living cells is commonly used to assess the effect of chemicals on mitochondrial function; decreases in MMP can be detected using lipophilic cationic fluorescent dyes. […] The dye accumulates in the mitochondria of healthy cells as aggregates, with red fluorescence. The mitochondrial potential decreases and the dye could not accumulate in the mitochondria and remains in the cytoplasm in monomers, with green fluorescence. In addition to the mitochondrial potential assay, these cells were also used to test the cytotoxicity by determining the cell viability in the culture based on the quantitation of ATP present. The cytotoxicity was measured in the same assay well of MMP assay.\nTox21 Assay Protocol Summary: 2,000 HepG2 cells in 5 uL/well were dispensed into black, clear-bottom 1536-well plates using a Multidrop Combi (Thermo Scientific) dispenser. The assay plates were incubated for an overnight at 37 C to allow cells to attach to the wells, followed by the transfer of 23 nL compound or DMSO vehicle by a pin tool (Kalypsys). The plates were incubated for 1 hr at 37 C and 5% CO2, followed by the addition of 5 uL of 2X m-MPI dye into each well using Flying Reagent Dispenser (Aurora Discovery) and then CellTiter-Glo reagent was added at 4 uL/well and incubated 30 min at room temperature. Then luminescence intensity was quantified on a ViewLux CCD-based plate reader."}
{"smiles": "O=C(c1ccccc1)C1(O)CCCCC1", "outcome": "inactive"}
{"smiles": "CN1CC(=O)N/C1=N/C(=O)Nc1cccc(Cl)c1", "outcome": "inactive"}
{"smiles": "CN(C)C(=O)Oc1cccc([N+](C)(C)C)c1", "outcome": "inactive"}
{"smiles": "CC(=O)NC(=O)c1ccccc1O", "outcome": "inactive"}
{"smiles": "CC1(C)OC[C@@H](COC(=O)CCc2ccc(OC[C@@H](O)CNCCNC(=O)N3CCOCC3)cc2)O1", "outcome": "inactive"}
{"smiles": "CC(=O)O[C@@]12CO[C@@H]1C[C@H](O)[C@@]1(C)C(=O)[C@H](O)C3=C(C)[C@@H](OC(=O)[C@H](O)[C@@H](NC(=O)OC(C)(C)C)c4ccccc4)C[C@@](O)([C@@H](OC(=O)c4ccccc4)[C@H]21)C3(C)C", "outcome": "inactive"}
{"smiles": "O=C(O)CCSCCC(=O)O", "outcome": "inactive"}
{"smiles": "CC(C#N)(CCC(=O)O)N=NC(C)(C#N)CCC(=O)O", "note": "(stereo not given)", "outcome": "inactive"}
{"smiles": "CC(=O)C1CCCCC1=O", "note": "(stereo not given)", "outcome": "inactive"}
{"smiles": "COCCOC[C@H](CC1(C(=O)NC2CCC(C(=O)O)CC2)CCCC1)C(=O)Oc1ccc2c(c1)CCC2", "note": "(stereo not given in full)", "outcome": "inactive"}
{"smiles": "O=C(O)c1cn(C2CC2)c2cc(N3CCNCC3)c(F)cc2c1=O", "outcome": "inactive"}
{"smiles": "Nc1ccncc1N", "outcome": "inactive"}
{"smiles": "CC1=NS(=O)(=O)c2cc(Cl)ccc2N1", "outcome": "inactive"}
{"smiles": "O=C1NC(=O)C2CC=CCC12", "note": "(stereo not given)", "outcome": "inactive"}
{"smiles": "NC(=O)N1c2ccccc2CC(=O)c2ccccc21", "outcome": "inactive"}
{"smiles": "Cc1ncc([C@@H](CCCCCCc2ccc3c(n2)NCCC3)CC(=O)O)cn1", "outcome": "inactive"}
{"smiles": "Nc1ccccn1", "outcome": "inactive"}
{"smiles": "CC(C)NNC(=O)c1ccncc1", "outcome": "inactive"}
{"smiles": "Nc1ccn([C@@H]2O[C@H](CO)[C@@H](O)C2(F)F)c(=O)n1", "outcome": "inactive"}
{"smiles": "CC(C)CC(C)(N)C#N", "note": "(stereo not given)", "outcome": "inactive"}
{"smiles": "CC/C=C\\CCOC(C)OCC", "note": "(stereo not given)", "outcome": "inactive"}
{"smiles": "CC(C)(C)C(=O)c1ccccc1", "outcome": "inactive"}
{"smiles": "CC(C)[C@H]1CC[C@@H](C)CC1=O", "outcome": "inactive"}
{"smiles": "C[N+]12CCC(CC1)C(OC(=O)C(O)(c1ccccc1)c1ccccc1)C2", "note": "(stereo not given)", "outcome": "inactive"}
{"smiles": "CCN[C@@H]1C[C@H](N)[C@@H](OC2OC(CN)=CCC2N)[C@H](O)[C@H]1O[C@H]1OC[C@](C)(O)[C@H](NC)[C@H]1O", "note": "(stereo not given in full)", "outcome": "inactive"}
{"smiles": "Cc1ccc(-c2ncc(Cl)cc2-c2ccc(S(C)(=O)=O)cc2)cn1", "outcome": "inactive"}
{"smiles": "C=CN1CCCCCC1=O", "outcome": "inactive"}
{"smiles": "CCCCCCCCCC[N+](C)(C)[O-]", "outcome": "inactive"}
{"smiles": "CCOC(=O)OC(C)OC1=C(C(=O)Nc2ccccn2)N(C)S(=O)(=O)c2ccccc21", "note": "(stereo not given)", "outcome": "inactive"}
{"smiles": "CCN1C=CN(C)C1C", "note": "(stereo not given)", "outcome": "inactive"}
{"smiles": "CC(C)(C)C(=O)Oc1ccc(S(=O)(=O)Nc2ccccc2C(=O)NCC(=O)O)cc1", "outcome": "inactive"}
{"smiles": "NS(=O)(=O)Cc1noc2ccccc12", "outcome": "inactive"}
{"smiles": "C=COC(=O)C(C)(CC)CCC(C)C", "note": "(stereo not given)", "outcome": "inactive"}
{"smiles": "CO[C@@]1(NC(=O)C(C(=O)O)c2ccc(O)cc2)C(=O)N2C(C(=O)O)=C(CSc3nnnn3C)CO[C@@H]21", "note": "(stereo not given in full)", "outcome": "inactive"}
{"smiles": "CCCCOCCOC(=O)COc1cc(Cl)c(Cl)cc1Cl", "outcome": "inactive"}
{"smiles": "CO/N=C(\\C(=O)N[C@@H]1C(=O)N2C(C(=O)O)=C(CSc3nc(=O)c(O)nn3C)CS[C@H]12)c1csc(N)n1", "outcome": "inactive"}
{"smiles": "CC1=NN(c2cccc(S(=O)(=O)O)c2)C(=O)C1", "outcome": "inactive"}
{"smiles": "CC[N+](CC)(CC)CCOc1cccc(OCC[N+](CC)(CC)CC)c1OCC[N+](CC)(CC)CC", "outcome": "inactive"}
{"smiles": "COc1c(N2CCNC(C)C2)c(F)cc2c(=O)c(C(=O)O)cn(C3CC3)c12", "note": "(stereo not given)", "outcome": "inactive"}
{"smiles": "[Ca+2]", "outcome": "inactive"}
